The values below come from PMC6602471.

Over roughly 1,300 sequences, “log fluorescence intensity” has its median near 8.3; the highest 2% begin near 12. This excerpt belongs to a sample that is enriched for the highest values.

The test addresses T1, ETS1 (Homo sapiens, UniProt P14921 1-441).
T1 sequence: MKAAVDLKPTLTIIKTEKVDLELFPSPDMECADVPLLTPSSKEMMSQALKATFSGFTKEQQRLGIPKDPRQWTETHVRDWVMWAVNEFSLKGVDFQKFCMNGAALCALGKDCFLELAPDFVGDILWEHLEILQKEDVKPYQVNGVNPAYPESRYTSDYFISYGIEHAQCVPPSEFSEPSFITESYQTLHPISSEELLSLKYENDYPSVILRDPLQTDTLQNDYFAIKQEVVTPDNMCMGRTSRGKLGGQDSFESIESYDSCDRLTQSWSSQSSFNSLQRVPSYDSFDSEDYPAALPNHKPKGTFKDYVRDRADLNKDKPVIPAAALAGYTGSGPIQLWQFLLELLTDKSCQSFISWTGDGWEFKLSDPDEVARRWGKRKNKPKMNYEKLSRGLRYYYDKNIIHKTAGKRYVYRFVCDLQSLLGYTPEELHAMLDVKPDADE
In words: custom PBM; custom protein-binding microarray; buffer, salt, pH and temperature not stated; high values mean tight binding. To be noted: dsDNA, one strand shown.
Consider “GGAAAAAGGCCCAGGGTAACACCGGAAGTGGGCTTGGTCTTGATTCGCTTGACGCTGCTG”, for which the binding signal was 11.8 log fluorescence intensity. “GCTTCTGCGGTGCATACCCCACCGGATGTGACCCCGGTCTTGATTCGCTTGACGCTGCTG”: the binding signal was 10.3 log fluorescence intensity. For “CGGAAGTGTCGTAACCGTCGGATATCCGGTTCTTCTGTCTTGATTCGCTTGACGCTGCTG”, the binding signal was 11.9 log fluorescence intensity. Turning to “CGGAAGTGTCGGAAACGTCGGATATCCGGTTCTTCTGTCTTGATTCGCTTGACGCTGCTG”, the binding signal is 12.8 log fluorescence intensity.

As for “GGAAAAAGGCCCAGGGTAACACCGGAAGTGGGCTAAGTCTTGATTCGCTTGACGCTGCTG”, the binding signal was 12.1 log fluorescence intensity. For the sequence “CGGAAGCGTCGTAAACGTCGGATATCCGGTTCTTCTGTCTTGATTCGCTTGACGCTGCTG”, the binding signal was 11.8 log fluorescence intensity. Consider “CCTGCTGCGGTGCATACCCCACCGGATGTGACCCCGGTCTTGATTCGCTTGACGCTGCTG”, for which the binding signal was 10.4 log fluorescence intensity. In the case of “TACTGACTTATATATGCGAATGCACATCAATAGACCGTCTTGATTCGCTTGACGCTGCTG”, the binding signal is 8.32 log fluorescence intensity. For the sequence “GGAAAAAGGCCCAGGGTAACACCGGAAGTGCGCTTAGTCTTGATTCGCTTGACGCTGCTG”, the binding signal was 11.7 log fluorescence intensity. Regarding “CGGAAGTGTCGTAAATGTCGGATATCCGGTTCTTCTGTCTTGATTCGCTTGACGCTGCTG”, the binding signal was 11.9 log fluorescence intensity.

For the sequence “GCTGCTGCGGTGCATACCCCACCGGATGTGACCCAGGTCTTGATTCGCTTGACGCTGCTG”, the binding signal is 10.3 log fluorescence intensity. On to “GTGTATAGGATCCCATCCAACACACGTGTTAAAATGGTCTTGATTCGCTTGACGCTGCTG”, for which the binding signal was 8.35 log fluorescence intensity.

“CACAATTTTTACAGTAATGTAGCACGCGTAAATCCTGTCTTGATTCGCTTGACGCTGCTG”: the binding signal was 8.32 log fluorescence intensity.

Regarding “CGGAAGTGTCGTAAACGTCGGATACCCGGTTCTTCTGTCTTGATTCGCTTGACGCTGCTG”, the binding signal is 8.31 log fluorescence intensity. In the case of “TAAAGGGAAGACGGTTGTGGTAGTTCCGGGTATCAAGTCTTGATTCGCTTGACGCTGCTG”, the binding signal is 8.76 log fluorescence intensity. For the sequence “GCTGCTGTGGTGCATACCCCACCGGATGTGACCCCGGTCTTGATTCGCTTGACGCTGCTG”, the binding signal was 10.3 log fluorescence intensity. For “TCCGGCTACCAGCTCCACCCACTTCAGGCCTTGTAGGTCTTGATTCGCTTGACGCTGCTG”, the binding signal is 8.36 log fluorescence intensity.

For “GGAAAAAGGCCCAGGGTAAGACCGGAAGTGGGCTTAGTCTTGATTCGCTTGACGCTGCTG”, the binding signal is 12 log fluorescence intensity. With “GGAAAAAGGCCCAGGGTAACACCGGAAGTGGGCTTAGTCTTGATTCGCTTGACGCTGCTG” the figure was 12 log fluorescence intensity. With “GGAAAAAGGCCCAGGGTAACACCGGAAATGGGCTTAGTCTTGATTCGCTTGACGCTGCTG”, the binding signal is 11.5 log fluorescence intensity. Consider “CGGAAGTGTCGTAAACGTCGGATATCGGGTTCTTCTGTCTTGATTCGCTTGACGCTGCTG”, for which the binding signal is 8.65 log fluorescence intensity. As to “TCCGGCTACCAGCTCCACTCACTTCAGGCCTTGTAGGTCTTGATTCGCTTGACGCTGCTG”, the binding signal is 8.4 log fluorescence intensity. “CGGAAGTGTCGTAAACGTCGGATATCAGGTTCTTCTGTCTTGATTCGCTTGACGCTGCTG”: the binding signal was 8.51 log fluorescence intensity.

“TACTGACTTATATATGGGAATGCACATGAATAGACCGTCTTGATTCGCTTGACGCTGCTG”: the binding signal was 8.32 log fluorescence intensity. On to “GCTGCTACGGTGCATACCCCACCGGATGTGACCCCGGTCTTGATTCGCTTGACGCTGCTG”, for which the binding signal was 10.3 log fluorescence intensity. As for “TAAAGGGAAGACGGTTGTGGTAGTTCCGGGTATTCAGTCTTGATTCGCTTGACGCTGCTG”, the binding signal was 8.52 log fluorescence intensity. For “CTGGGACTTGACCCAACTCTGCCACGTGGGTCGATTGTCTTGATTCGCTTGACGCTGCTG”, the binding signal is 8.33 log fluorescence intensity. As to “GCTGCTGCGGTGCATACCCCACCGGATGTGACCCTGGTCTTGATTCGCTTGACGCTGCTG”, the binding signal was 10.1 log fluorescence intensity. The same measure for “GGAAAAAGGCCCAGGGCAACACCGGAAGTGGGCTTAGTCTTGATTCGCTTGACGCTGCTG”: 12.2 log fluorescence intensity; for “CAGCATCGGACTTCTTCCCTGAAGCAATTGATAACCGTCTTGATTCGCTTGACGCTGCTG”: 8.4 log fluorescence intensity; for “AGAAAAAGGCCCAGGGTAACACCGGAAGTGGGCTTAGTCTTGATTCGCTTGACGCTGCTG”: 11.9 log fluorescence intensity. With “TAAAGGGAAGACGGTAGTGGTAGTTCCGGGTATTAAGTCTTGATTCGCTTGACGCTGCTG” the figure was 8.7 log fluorescence intensity; with “GGAAAAAGGCCCTGGGTAACACCGGAAGTGGGCTTAGTCTTGATTCGCTTGACGCTGCTG”, 12 log fluorescence intensity; with “GTGTATAGGATCCCATCGAACACACGTGTTAAAATGGTCTTGATTCGCTTGACGCTGCTG”, 8.36 log fluorescence intensity. Take “TAAAGGGAAGACGGTTGTGGTAGTTCCGGTTATTAAGTCTTGATTCGCTTGACGCTGCTG”: the binding signal is 9.95 log fluorescence intensity. With “CGAAAAAGGCCCAGGGTAACACCGGAAGTGGGCTTAGTCTTGATTCGCTTGACGCTGCTG”, the binding signal was 12 log fluorescence intensity. The same measure for “CGGAAGTGTCGCAAACGTCGGATATCCGGTTCTTCTGTCTTGATTCGCTTGACGCTGCTG”: 12 log fluorescence intensity. For the sequence “TGTCGGGTAAGGGAATGTAGATCACGTGACTGAAAAGTCTTGATTCGCTTGACGCTGCTG”, the binding signal was 8.33 log fluorescence intensity.

For the sequence “GGAAAAAGGCCCAGGGTAACACCGGAAGTGGGCTTTGTCTTGATTCGCTTGACGCTGCTG”, the binding signal was 12.1 log fluorescence intensity. “GCTGCTGCGGTGCATACCCCACCGGACGTGACCCCGGTCTTGATTCGCTTGACGCTGCTG”: the binding signal was 8.55 log fluorescence intensity. Take “CAGCATAGGACTTGTTCCCTGAAGCAATTGATAACCGTCTTGATTCGCTTGACGCTGCTG”: the binding signal is 8.34 log fluorescence intensity. The same measure for “CAGCATAGGACTTCTTCACTGAAGCAATTGATAACCGTCTTGATTCGCTTGACGCTGCTG”: 8.32 log fluorescence intensity; for “TAAAGGCAAGACGGTTGTGGTAGTTCCGGGTATTAAGTCTTGATTCGCTTGACGCTGCTG”: 8.32 log fluorescence intensity. Turning to “GCTGCTGCGGTACATACCCCACCGGATGTGACCCCGGTCTTGATTCGCTTGACGCTGCTG”, the binding signal was 10.5 log fluorescence intensity. Turning to “AATTAATTTCTGCCCTTATTCGCACGTGCCATAACAGTCTTGATTCGCTTGACGCTGCTG”, the binding signal is 8.33 log fluorescence intensity. The same measure for “TCCGGCTACCAGCTGCACCCACTTCAGGCCTTGTAGGTCTTGATTCGCTTGACGCTGCTG”: 8.44 log fluorescence intensity; for “CGGCAGTGTCGTAAACGTCGGATATCCGGTTCTTCTGTCTTGATTCGCTTGACGCTGCTG”: 11.7 log fluorescence intensity; for “CGGAAGTGTCGTAAACGTCGCATATCCGGTTCTTCTGTCTTGATTCGCTTGACGCTGCTG”: 12.2 log fluorescence intensity.

Regarding “GCTGCTGCGGTGCATACCCCACCGGATGTGACCCCTGTCTTGATTCGCTTGACGCTGCTG”, the binding signal was 10.1 log fluorescence intensity. In the case of “TAAAGGGAAGACTGTTGTGGTAGTTCCGGGTATTAAGTCTTGATTCGCTTGACGCTGCTG”, the binding signal was 8.36 log fluorescence intensity. For “CAGCAAAGGACTTCTTCCCTGAAGCAATTGATAACCGTCTTGATTCGCTTGACGCTGCTG”, the binding signal is 8.31 log fluorescence intensity. Take “GGAAAAAGGCCCAGGGTAACACCGGAAGTGGGTTTAGTCTTGATTCGCTTGACGCTGCTG”: the binding signal is 12 log fluorescence intensity. As for “GGAAAACGGCCCAGGGTAACACCGGAAGTGGGCTTAGTCTTGATTCGCTTGACGCTGCTG”, the binding signal was 12 log fluorescence intensity. Regarding “CTGGGACTTGAACCAACTCTGCCACGTGGGTCGTTTGTCTTGATTCGCTTGACGCTGCTG”, the binding signal was 8.34 log fluorescence intensity. Turning to “GGAACAAGGCCCAGGGTAACACCGGAAGTGGGCTTAGTCTTGATTCGCTTGACGCTGCTG”, the binding signal was 11.9 log fluorescence intensity.

For the sequence “GGAAAAAGGCCCAGGGTAACACCGGATGTGGGCTTAGTCTTGATTCGCTTGACGCTGCTG”, the binding signal was 11 log fluorescence intensity. For “TAAAGGGAAGACGATTGTGGTAGTTCCGGGTATTAAGTCTTGATTCGCTTGACGCTGCTG”, the binding signal is 8.5 log fluorescence intensity. With “CAGCATAGGACTTCGTCCCTGAAGCAATTGATAACCGTCTTGATTCGCTTGACGCTGCTG” the figure was 8.36 log fluorescence intensity; with “CGGAAGTGTCGTAAACGTCGGATATCCGGCTCTTCTGTCTTGATTCGCTTGACGCTGCTG”, 10.7 log fluorescence intensity.

On to “GCTGCTGCGGTGCACACCCCACCGGATGTGACCCCGGTCTTGATTCGCTTGACGCTGCTG”, for which the binding signal was 10.3 log fluorescence intensity. In the case of “TCCGGCTACCACCTCCACCCACTTCAGGCCTTGTAGGTCTTGATTCGCTTGACGCTGCTG”, the binding signal was 8.32 log fluorescence intensity. For the sequence “TAAAGGGAAGAAGGTTGTGGTAGTTCCGGGTATTAAGTCTTGATTCGCTTGACGCTGCTG”, the binding signal is 8.45 log fluorescence intensity. Turning to “CGGAAGTGTCGTAAACGTCGGATATCCGGTACTTCTGTCTTGATTCGCTTGACGCTGCTG”, the binding signal was 11.8 log fluorescence intensity. With “TGAAAAAGGCCCAGGGTAACACCGGAAGTGGGCTTAGTCTTGATTCGCTTGACGCTGCTG” the figure was 11.8 log fluorescence intensity; with “GGTAAAAGGCCCAGGGTAACACCGGAAGTGGGCTTAGTCTTGATTCGCTTGACGCTGCTG”, 11.9 log fluorescence intensity; with “GGAAAAAGGCCCAAGGTAACACCGGAAGTGGGCTTAGTCTTGATTCGCTTGACGCTGCTG”, 12.1 log fluorescence intensity.

For “GGAAAAAGGCCCAGGGTAACACCGGAAGTGGGCTCAGTCTTGATTCGCTTGACGCTGCTG”, the binding signal was 12 log fluorescence intensity. Take “CGGAAGTGTCGAAAACGTCGGATATCCGGTTCTTCTGTCTTGATTCGCTTGACGCTGCTG”: the binding signal is 12 log fluorescence intensity. For “CAGCATAGGACTTCTTCCCTGAAGCAATTGATAACGGTCTTGATTCGCTTGACGCTGCTG”, the binding signal was 8.34 log fluorescence intensity.
